From PubChem BioAssay (NCI) come the findings set out here.

About 79,000 compounds went through this panel and 15% of them were active in at least one assay; those are over-represented in the sample as a whole. The source made the active and inactive calls. Cut-off read from the data, not from the text of the source: active = growth inhibition above about 70%; inactive = the rest.

A short description of the test: NCI Yeast Anticancer Drug Screen. Data for the mec2-1 strain (AID 157). The conditions noted are these: S. cerevisiae mec2-1 strain, at 50.0 µM, hits give high values. In outline: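 Mutant yeast (mec2-1) grown with compound; growth inhibition relative to vehicle control reported.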
As to `CC(C)(C)C1CCC(O)(CSc2ccccc2)CC1` (stereo not given), the growth inhibition was 1.45% (inactive). On to `Cc1cc(C)c(C(=O)CC(C)C)c(C)c1`, for which the growth inhibition is -3% (inactive). In the case of `CCc1ccc(/C(C#N)=C/c2ccccc2Cl)cc1`, the growth inhibition is 40.5% (inactive). Then `CN(C)CCN1CCc2c([nH]c3ccccc23)C1c1cccnc1` (stereo not given), with -24.8% (inactive).

As to `CNc1ncnc2c1c(C(N)=S)cn2C1OC(CO)C(O)C1O` (stereo not given), the growth inhibition was -22.7% (inactive). As for `CC(=O)Nc1ccc(N(C)C)cc1Cl`, the figure is -17.2% (inactive).

On to `O=C(Nc1ccccc1)c1ccc(I)cc1`, for which the growth inhibition is -31.7% (inactive). In the case of `CCCCCCCCCC(=O)N/N=C\c1cccc2ccccc12`, the growth inhibition is 17.9% (inactive). In the case of `O=C(O)c1cc(O)c(C(=O)O)cc1O`, the growth inhibition is -9.15% (inactive). For the compound `COc1ccc2[nH]c(C(F)(F)F)cc(=O)c2c1`, the growth inhibition is 11.7% (inactive). As to `CCCCN=Cc1ccc(Cl)cc1`, the growth inhibition is -24.1% (inactive). As to `O=C1c2ccccc2C(=O)N1C/C(Cl)=C/Cl`, the growth inhibition is -6.5% (inactive).

For the compound `CCCCCCCCCCCCCCCCN=C1C=Cc2ccccc2C1=NCCCCCCCCCCCCCCCC`, the growth inhibition is 6.4% (inactive). For the compound `CC(=O)OC1=C(C)C2=C3OC(=O)C(C)=C3CC[C@@]2(C)CC1`, the growth inhibition was 1.2% (inactive). In the case of `O=C(CCC(=O)OCC1CCCO1)OCC1CCCO1` (stereo not given), the growth inhibition is 2.45% (inactive).

For `C=CCCCC(C#N)c1ccc2c(c1)OCO2` (stereo not given), the growth inhibition is -14.2% (inactive).

`CCCCOc1cc(C(=O)O)ccc1[N+](=O)[O-]`: the growth inhibition is -19.4% (inactive).

Regarding `CSC(=Nc1ccc([N+](=O)[O-])cc1C#N)NC(=O)c1ccccc1`, the growth inhibition was -19.9% (inactive).

As to `Cc1ccc2[nH]c(=O)cc(C)c2c1`, the growth inhibition is -0.45% (inactive). Then `COc1ccc(C(O)(CCN2CCOCC2)c2ccc3c(c2)OCO3)cc1` (stereo not given), with 9.2% (inactive); and `CCN(CC)c1ccc(N=C2C=C(C(=O)Nc3ccc(C(=O)O)cc3)C(=O)c3ccccc32)c(C)c1`, with -25% (inactive). `NNC(=O)c1cccc2c1Oc1ccccc1S2`: the growth inhibition is -12.9% (inactive). Then `O=C(NN=C1c2ccccc2-c2ccccc21)C(F)(F)F`, with 2.05% (inactive); and `O=C1CC23CC(=O)CC2(C1)c1ccccc1C3=O` (stereo not given), with -11.8% (inactive); and `CSC(=NNC(N)=O)SC`, with -2.8% (inactive). Take `CC(=O)N(CCCc1ccccc1)C(C)(C)C`: the growth inhibition was 5.3% (inactive). With `O=C(NC1C2CC3CC(C2)CC1C3)c1cc(/C=C/c2ccccc2)[nH]c(=S)n1` (stereo not given), the growth inhibition is 2.35% (inactive). As to `CCOC(=O)Cc1ccc2c(c1)sc1nc(-c3ccc(OC)cc3)cn12`, the growth inhibition is 19.5% (inactive). As to `CN(C)CCN1CC2C3CCCCC3=C3CCCCC3C2C1` (stereo not given), the growth inhibition is 10.1% (inactive). Regarding `CNC(C)C#N` (stereo not given), the growth inhibition was -11.6% (inactive). `Nc1c(Cl)cnn2nnnc12`: the growth inhibition is -17.4% (inactive).

For `CSCCNC(=O)CS(=O)(=O)c1ccc(N)cc1`, the growth inhibition is -25.9% (inactive). With `N#CCCS(=O)(=O)O`, the growth inhibition was 21.9% (inactive). Regarding `COCCNc1ccc([N+](=O)[O-])cc1[N+](=O)[O-]`, the growth inhibition was -1.85% (inactive).

For the compound `FC(F)(F)c1cccc(N=Cc2ccc(C=Nc3cccc(C(F)(F)F)c3)cc2)c1`, the growth inhibition was -9.2% (inactive). As for `CO[C@@H]1C[C@H]2[C@@H]3CC[C@H]([C@H](C)COC(C)=O)[C@@]3(C)CC[C@@H]2[C@@]2(C)CC[C@H]3C[C@]312`, the figure is 5.8% (inactive); as for `CCCCC(C=O)(CC)CCC#N` (stereo not given), -2.55% (inactive). As to `CCCCCC(=O)/C=C/Sc1n[nH]c(=O)[nH]c1=O`, the growth inhibition is 41.1% (inactive).

Regarding `CC(=O)c1nc2ccccc2n1CC(=O)c1ccc([N+](=O)[O-])cc1`, the growth inhibition was 8.7% (inactive). Take `CCOC(=O)C(=O)C1CC(c2ccccc2)=NNC1=O` (stereo not given): the growth inhibition is 26.5% (inactive).
